Bioassay records deposited in PubChem by National Center for Advancing Translational Sciences (NCATS).
Compounds with a hit are over-represented: about 18% of the library has one in this group of screens.
DT40 TDP1 CPT: DT40-hTDP1 cell growth loss with CPT | chicken DT40 Tdp1-/-;hTDP1 cells + 20 nM CPT, ATP luminescence, 48 h | Potency, µM (series often up to 46.2 µM), without a hit: top-dose activity change, negative = growth inhibition, usual class: inhibitors | 420,000 compounds, 12% hits | AID 686979; further: potency means the concentration at half of the fitted maximal effect; on the % scale 0 is the no-effect control and ±100 the full control effect; nearly all actives have a fitted effect of over 55% in size
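Chicken DT40 Tdp1-/- cells complemented with human TDP1, 400 cells/well, exposed to compounds plus 20 nM camptothecin for at least 48 h at 37 C; viability read as ATP content by CellTiter-Glo luminescence.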
TGFb inhibitor: inhibitors of TGF-b signaling; HepG2 CAGA-GFP TGF-b/SMAD3 reporter, GFP fluorescence, 18 h; TGF-beta stimulated, 500 pg/mL final; Potency, µM (doses to about 46.1 µM), for the others: at the highest dose activity, negative = inhibition, usual class: inhibitors; 410,000 compounds, 1.2% hits; AID 588855; further: potency means the concentration at half of the fitted maximal effect; on the % scale 0 is the no-effect control and ±100 the full control effect; nearly all actives have a fitted effect of over 65% in size
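Using HEPG2 CAGA-GFP reporter cells at 1000 cells/well, we pinned test compounds, stimulated with recombinant TGF-beta (500 pg/mL final) and measured total well GFP after 18 h.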
IL1B secr inh: inflammasome signaling inhibition, IL-1 beta readout; THP-1 LPS/ATP IL-1B secretion, AlphaLISA, 16 h; hits give low values; activity change, % at 57.5 µM; 360,000 compounds, 4.7% hits; AID 743279; in the data active means activity change below about -50%; inconclusive means mostly about -30% to -49%; further: on the % scale 0 is the no-effect control and ±100 the full control effect
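THP-1 cells pretreated 1 hr with compounds (up to 57.5 uM final), then stimulated with LPS (250 ng/mL final) plus ATP (1.25 mM final); secreted IL-1B measured by AlphaLISA after 16 hr, decreased signal indicating inhibition.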
HepG2 tox: kills HepG2 cells in TGF-b inhibitor counter-screen. AID 588856. HepG2 CAGA-GFP viability, ATP luminescence, 18 h. Potency, µM (titrated, usually from 46.1 µM), inactives show at the highest dose activity change, negative = cytotoxicity, usual class: cytotoxic. 410,000 compounds, 0.76% hits; further: potency means the concentration at half of the fitted maximal effect
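CellTiter-Glo luminescence gave cytotoxicity after 18 hours at 37 degrees C. The cells were HepG2 CAGA-GFP in 1% FBS DMEM, stimulated with 500 pg/mL TGF-beta after compound addition. %Activity was normalised to no-cell wells (complete cell-killing) and DMSO (no toxicity), and curves were fitted and classified.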
TDP1 inh: TDP1 (human) enzyme inhibition; Q9NUW8; recombinant TDP1, AlphaScreen DNA substrate cleavage; Potency, µM (series often up to 130 µM), for the others: at the top dose activity change, negative = inhibition, most hits filed as inhibitors; 350,000 compounds, 0.28% hits; AID 485290; further: potency means the concentration at half of the fitted maximal effect; on the % scale 0 is the no-effect control and ±100 the full control effect; nearly all actives have a fitted effect of over 40% in size
Target sequence (Q9NUW8 whole entry, looked up): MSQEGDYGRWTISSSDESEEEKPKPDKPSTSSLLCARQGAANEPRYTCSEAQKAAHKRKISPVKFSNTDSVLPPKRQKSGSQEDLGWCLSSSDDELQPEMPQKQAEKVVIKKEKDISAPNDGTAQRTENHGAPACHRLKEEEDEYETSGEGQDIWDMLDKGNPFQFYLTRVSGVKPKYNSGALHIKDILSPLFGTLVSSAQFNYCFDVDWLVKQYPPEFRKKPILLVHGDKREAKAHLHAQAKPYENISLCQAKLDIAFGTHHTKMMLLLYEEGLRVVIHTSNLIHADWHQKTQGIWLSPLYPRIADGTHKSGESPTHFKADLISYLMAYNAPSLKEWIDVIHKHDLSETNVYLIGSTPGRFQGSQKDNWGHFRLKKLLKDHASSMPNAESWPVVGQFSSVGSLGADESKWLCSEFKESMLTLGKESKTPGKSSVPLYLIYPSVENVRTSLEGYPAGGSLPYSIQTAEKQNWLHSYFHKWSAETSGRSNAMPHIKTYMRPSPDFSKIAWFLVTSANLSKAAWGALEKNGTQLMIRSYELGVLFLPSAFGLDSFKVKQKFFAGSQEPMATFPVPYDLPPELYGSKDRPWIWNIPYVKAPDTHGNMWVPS
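Compounds were preincubated with Tdp1 (1 nM final) for 15 min at room temperature before substrate (15 nM final) started a 5 min reaction; beads (10 ug/ml final) were then added for 10 min before AlphaScreen detection.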
DT40 TDP1 no CPT: qHTS for Inhibitors of human tyrosyl-DNA phosphodiesterase 1 (TDP1): qHTS in cells in absence of CPT; AID 686978, 2013; 420,000 compounds, 15% hits; DT40 Tdp1-/- hTDP1 cells, no CPT, ATP luminescence, 48 h; Potency, µM (top dose mostly 46.2 µM), for the others: at the top dose activity change, negative = growth inhibition, actives largely listed as inhibitors; further: potency means the concentration at half of the fitted maximal effect; on the % scale 0 is the no-effect control and ±100 the full control effect; nearly all actives have a fitted effect of over 55% in size
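Stably hTDP1-transfected Tdp1-null chicken DT40 cells were treated with library compounds minus camptothecin and grown for at least 48 hr at 37 °C, after which cellular ATP was quantified by luminescence.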
* = called active by the depositor; ? = inconclusive; nt = no result given; [ ] = another dose, or the depositor's remark. Unless noted, the call rests on the fitted dose curve; in most records, active means well fitted curve in the direction sought with a large enough effect; inconclusive means small, poorly fitted or top-dose-only effect, or another doubt; inactive means no such curve, though single readings can be large; an effect the other way counts as inactive or inconclusive.

SMILES | DT40 TDP1 CPT | TGFb inhibitor | IL1B secr inh | HepG2 tox | TDP1 inh | DT40 TDP1 no CPT
CN1C(C(=O)Nc2ccccn2)=C(O)c2ccccc2S1(=O)=O | -3% | 6% | -13 | 4% | 3% | ?
CCOc1ccccc1N1CC(c2nc3ccccc3n2CCCOc2ccc(OC)cc2)CC1=O (configuration not stated) | 0% | 0% | nt | -3% | 8% | 8%
c1ccc(COc2ccc(OCCCCN3CCCCC3)cc2)cc1 | 29µM* | -1% | -58* | -29% | 4% | 21µM*
CCCC(C)C(=O)OCC(=O)NCc1ccc(OC)c(OC)c1 (configuration not stated) | 7% | ? | 55 | 0% | 1% | -4%
COc1ccc(NC(=O)O/N=C/c2ccc(Br)cc2)cc1 | 3% | 0% | -13 | -13% | nt | -18%
COc1ccccc1CNC(=O)CN1C(=O)CSc2ccc(S(=O)(=O)N3CCCCC3)cc21 | ? | -9% | nt | -23% | 3% | 21µM*
COc1ccc(-c2[nH]c(-c3ccccc3)nc2SCC(=O)Nc2ccc3c(c2)OCCO3)cc1 | 13µM* | -22% | nt | -5% | 10% | 16µM*
Cc1ccc(SCCC(=O)Nc2ccc(OCc3ccccc3)cc2)cc1 | -19% | -18% | -15 | -22% | -3% | -22%
CS(=O)(=O)c1ccc(/C=C2\C=Cc3ccccc32)cc1 | ? | -18% | nt | -26% | nt | 20µM*
Cc1cccc(NC(=O)CS(=O)(=O)c2cccc3nsnc23)c1 | -5% | 5% | nt | -18% | -4% | -25%
O=C(CSc1nnc(-c2ccccn2)n1Cc1ccco1)c1ccc(-c2ccccc2)cc1 | 29µM* | 12% | -11 | -15% | 5% | ?
Cn1c(=O)c2[nH]c(N=Nc3ccc(N)cc3N)nc2n(C)c1=O | -5% | 18% | 0 | 41% | nt | -9%
CCc1ccc(N(C(=O)c2ccoc2C)C(C(=O)NC2CCCC2)c2ccc(OC)cc2)cc1 (configuration not stated) | 23µM* | -10% | ? | -7% | 5% | 18µM*
Cc1cccc(Oc2nc(-c3ccccc3)cc(C)c2S(C)(=O)=O)c1C | ? | ? | -12 | -5% | -3% | ?
O=C(CCN1C(=O)/C(=C/c2cccs2)SC1=S)N1CCCCC1 | 5.8µM* | ? | -104* | -16% | nt | 7.3µM*
CCOC(=O)C1=C[C@@H](c2ccccc2)N(S(=O)(=O)c2ccc(C)cc2)[C@H]1c1ccc(F)cc1 | ? | ? | 6 | -19% | nt | ?
COc1cc(N(C(=O)Cc2cccs2)C(C(=O)NC2CCCCC2)c2ccc(C)cc2)ccc1-n1cnnn1 (configuration not stated) | 21µM* | 3% | 1 | 13% | 3% | 13µM*
Cc1cc(C)cc(NC(=O)c2ccc(CSc3nnnn3C)cc2)c1 | -6% | 2% | -53* | -37% | 3% | -6%
Cc1ccc(C)c(S(=O)(=O)Nc2ccc3scnc3c2)c1 | 23µM* | 0% | -19 | -30% | 5% | 18µM*
COc1ccc(NC(=O)CCCS(=O)(=O)c2nc(-c3ccc(OC)c(OC)c3)cc(C(F)(F)F)n2)cc1OC | 1.6µM* | 2.5µM* | nt | -101% | 6% | 1.6µM*
O=C(Nc1ccccc1)c1cc(C2COCCN2C(=O)c2cccs2)on1 (configuration not stated) | -17% | -3% | 87 | -24% | nt | -22%
Cc1c(C#N)c(NC(=O)CCl)n(Cc2cccs2)c1C | 5.2µM* | 13µM* | -105* | -81% | -3% | 2.6µM*
COc1ccc(Br)cc1CN(C)C(=O)Cc1ccc(S(=O)(=O)N2CCOCC2)s1 | ? | 0% | -2 | 0% | 10% | 21µM*
CCOC(=O)C1=C[C@@H](c2ccccc2)N(S(=O)(=O)c2ccc(C)cc2)[C@H]1c1ccc(OC)cc1 | 16µM* | 1% | 7 | -13% | nt | ?
Cc1onc(-c2ccc(Cl)cc2Cl)c1-c1csc(N/N=C/c2ccccc2Cl)n1 | ? | 5% | -20 | -43% | 6% | 12µM*
SMILES | DT40 TDP1 CPT | TGFb inhibitor | IL1B secr inh | HepG2 tox | TDP1 inh | DT40 TDP1 no CPT
CCN(CC(=O)Nc1cc(Cl)ccc1C)C(=O)COc1cccc2c1OC(C)(C)C2 | ? | -24% | -16 | 2% | 1% | ?
Cc1cccc(C2=NC(C(F)(F)F)(C(F)(F)F)c3c(n(-c4ccc(F)cc4)c(=O)[nH]c3=O)N2)c1 | 21µM* | ? | 3 | -48% | 2% | 16µM*
COc1ccccc1NC(=O)Cn1c(=O)n(CCc2c[nH]c3ccccc23)c(=O)c2cccnc21 | ? | 0% | -10 | 2% | 0% | -62%
CCCOc1ccc(-c2csc3nc[nH]c(=O)c23)cc1 | ? | -18% | -7 | -17% | 1% | ?
O=C(c1ccco1)N1N=C(c2cccs2)CC1c1ccc(F)cc1 (configuration not stated) | -25% | -10% | 25 | 2% | 9% | -2%
O=C(NCc1ccc(Cl)cc1)C(=O)NCC(c1cccnc1)N1CCN(c2ccc(F)cc2)CC1 (configuration not stated) | 6.5µM* | -15% | -1 | 13% | 5% | 8.2µM*
O=C(NC(=S)N(CCO)Cc1ccccc1)c1ccc(S(=O)(=O)N2CCCC2)cc1 | ? | 2% | -6 | -20% | 5% | ?
O=C(C1=NN(c2ccccc2)C(=O)CC1)N1CCc2ccccc2C1 | -11% | -1% | 51 | 12% | 2% | 17%
CC1CCN(C(=O)c2ccc(S(=O)(=O)Cc3ccccc3F)c([N+](=O)[O-])c2)CC1 | ? | -10% | -117* | -21% | 3% | 16µM*
Cc1cc(N2CCN(c3cccc(C)c3C)CC2)n2cnnc2n1 | ? | ? | nt | -22% | 5% | ?
CCOc1ccccc1NC(=O)CSc1ncc2c(n1)-c1ccccc1N(CC)S2(=O)=O | 23µM* | -13% | nt | -28% | -8% | 16µM*
